# Records with an inconclusive call do not appear. Unmarked numbers belong to inactive results. The source made the active and inactive calls. Calls come from the whole dose curve; as a rule, active = well fitted cell-killing curve with a large enough effect; inconclusive = small, poorly fitted or top-dose-only effect, or effect the other way; inactive = flat fitted curve, though single readings scatter.
# System: Tov112D
# Experiment: Primary qHTS to identify gynecologic anti-cancer compounds using libraries of approved drugs and bioactive compounds (AID 1345084); note: nearly all actives have a fitted effect of over 55% in size
# Details: Gynecologic cancer cell panel viability, ATPlite luminescence, 48 h; series mostly up to 57.5 µM; activity change, negative = cytotoxicity: at the top concentration
# How it was run: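 Cytotoxicity screen measuring ATP content by luciferase luminescence. Each compound is applied at five concentrations for 48 h at 37 C with 5% CO2.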
# % is set by controls: 0 for no effect and ±100 for the full control effect; potency is the fitted concentration of half-maximal effect.
Compound,"activity change, negative = cytotoxicity",Potency
COc1ccc(C2=NC(c3ccc(Cl)cc3)C(c3ccc(Cl)cc3)N2C(=O)N2CCNC(=O)C2)c(OC(C)C)c1 (stereo not given),1.23%,
N#Cc1cc(CN2CCC(Nc3ncnc4sc(Cl)cc34)CC2)ccc1F,-23.5%,
Cn1sc(=O)n(Cc2ccccc2)c1=O,-0.233%,
CO[C@H]1C[C@@H]2CC[C@@H](C)[C@@](O)(O2)C(=O)C(=O)N2CCCC[C@H]2C(=O)O[C@H]([C@@H](C)C[C@@H]2CC[C@@H](O)[C@H](OC)C2)CC(=O)[C@H](C)/C=C(\C)[C@@H](O)[C@@H](OC)C(=O)[C@H](C)C[C@H](C)/C=C/C=C/C=C/1C,-32.5%,
CCn1nc(C2CCN(C(=O)CCO)CC2)nc1-c1cnc(N)c(-c2nnc(C(C)(C)C)o2)n1,11.6%,
CC(C)C[C@@H]1NC(=O)[C@@H](Cc2ccccc2)NC(=O)C(CCCCCC(=O)C2CO2)NC(=O)[C@@H]2CCCCN2C1=O (stereo not given in full),-4.49% [at 25.3 µM],
NC(=O)c1cnc(N[C@@H]2CCCC[C@H]2N)nc1Nc1cccc(-n2nccn2)c1,-21.4%,
CN1CCN(C2CCN(C(=O)Nc3cc(Oc4ccc(NC(=O)C5(C(=O)Nc6ccc(F)cc6)CC5)c(F)c4)ccn3)CC2)CC1,-27.8%,
C=C1C(=O)O[C@@H]2/C=C(\C)CC/C=C(/C=O)[C@H](OC)[C@@H](OC(=O)C(C)C)[C@@H]12,-13.2% [at 38.5 µM],
CC(=O)O[C@@]12CO[C@@H]1C[C@H](O)[C@@]1(C)C(=O)[C@H](O)C3=C(C)[C@@H](OC(=O)[C@H](O)[C@@H](NC(=O)OC(C)(C)C)c4ccccc4)C[C@@](O)([C@@H](OC(=O)c4ccccc4)C12)C3(C)C (stereo not given in full),-36.8% [at 25.3 µM],
C[C@H](Nc1ncnc2nc[nH]c12)c1cc2cccc(Cl)c2c(=O)n1-c1ccccc1,0.537%,
C=C1CO[C@@]2(O[C@H]3CC4C5CC=C6C[C@@H](O)C[C@@H](O[C@@H]7OC[C@H](O)[C@H](O[C@@H]8OC[C@@H](O)[C@H](O)[C@H]8O)[C@H]7O[C@@H]7O[C@@H](C)[C@H](OC(C)=O)[C@@H](OC(C)=O)[C@H]7OC(C)=O)[C@]6(C)C5CC[C@]4(C)[C@@H]3[C@@H]2C)[C@@H](O)[C@H]1OC1OC(C)C(O)C(O)C1O (stereo not given in full),,3.55 µM (active)
CC(=O)O[C@@H]1[C@@H](OC(C)=O)[C@H](C)O[C@@H](O[C@H]2[C@@H]3C=CO[C@@H](O[C@@H]4O[C@H](CO)[C@@H](O)[C@H](O)[C@H]4O)[C@@H]3[C@@]3(CO)O[C@@H]23)[C@@H]1OC(=O)/C=C/c1ccccc1,-6.15% [at 25.3 µM],
CC(C)S(=O)(=O)Nc1ccc(F)c(C(=O)c2c[nH]c3ncc(-c4cccnc4)cc23)c1F,-14.8%,
CCNc1nc(Nc2cc(F)c(C(=O)N3CCOCC3)cc2OC)ncc1C(F)(F)F,-0.396%,
C=C1C(=O)O[C@@H]2C[C@@]3(C)C[C@@H](O)C[C@H](C)C3=C[C@H]12,7.28%,
CC(C)S(=O)(=O)c1ccc2nccc(Nc3ccc4scnc4c3)c2c1,-18.1%,
C/C1=C\CCC2=CC(OC2=O)C(C)(C)/C=C/C1=O (stereo not given),-24.4%,
COc1cc(Br)c(S(=O)(=O)Nc2ccc(Cl)c(O[C@@H]3CCN(C)C3)c2)cc1OC,-10.1%,
CC(=O)O[C@@H]1[C@H](O[C@@H]2O[C@@H](CO)[C@H](O)[C@H]2O)[C@@H](O[C@@H]2O[C@@H](C)[C@H](O[C@@H]3OC[C@@H](O)[C@H](O)[C@H]3O)[C@@H](O)[C@H]2O)[C@H](OC(=O)[C@]23CCC(C)(C)C[C@H]2C2=CCC4[C@@]5(C)CC[C@H](O[C@@H]6O[C@H](C(=O)O)[C@@H](O)[C@H](O)[C@H]6O[C@@H]6O[C@H](CO)[C@H](O)[C@H](O)[C@H]6O)[C@@](C)(C=O)C5CC[C@@]4(C)[C@]2(C)C[C@H]3O)O[C@@H]1C (stereo not given in full),-3.22% [at 6.55 µM],
C[C@H]1[C@H](/C=C/c2ccc(-c3ccccc3C#N)cn2)[C@@H]2[C@@H](C)OC(=O)[C@@H]2C[C@@H]1C,,20 µM (active)
COC1=CC(=O)C[C@@H](C)[C@@]12Oc1c(Cl)c(OC)cc(OC)c1C2=O,,0.1 µM (active)
Cc1[nH]c(/C=C2\C(=O)Nc3ccc(F)cc32)c(C)c1C(=O)NCCN1CCCC1,-25.2%,
CNS(=O)(=O)c1ccccc1Nc1nc(Nc2ccc(N3CCN(C)CC3)cc2OC)ncc1Br,,12.6 µM (active)
CN(C)CC1CCn2c(c(C3=C(c4cn(C)c5ccccc45)C(=O)NC3=O)c3ccccc32)C1 (stereo not given),-11.1%,

# Source: PubChem BioAssay (NCATS)
